Source: PubChem BioAssay (National Center for Advancing Translational Sciences (NCATS))
Sampled rows, rich in hits. Any-hit rate of the full collection: about 6.2%.
ATXN viability = Viability Counterscreen for Primary qHTS for Inhibitors of ATXN expression. S2 cells (HEK-293 line with an ATXN2-luciferase reporter) viability, CellTiter-Fluor protease fluorescence, 24 h. actives 0.49% (n = 400,000). Potency, µM (doses to about 56.7 µM), actives largely listed as cytotoxic; further: nearly all actives have a fitted effect of over 40% in size
KB-V1 cytotox = qHTS assay for MDR1-selective chemotherapeutics: Primary screen using the drug-selected MDR subline cells KB-V1; Potency, µM (series often up to 46.1 µM), usual class: cytotoxic; KB-V1 MDR cells viability, CellTiter-Glo, 72 h; actives 3.4% (n = 400,000); further: on the % scale 0 is the no-effect control and ±100 the full control effect; nearly all actives have a fitted effect of over 60% in size
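Cytotoxicity toward P-gp-expressing KB-V1 cells was determined as loss of CellTiter-Glo luminescence after 72 h at 37 degrees C. Compounds were tested in quantitative HTS format across a concentration range, with curves fitted to normalized data.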
HT1080NT lethal = qHTS for induction of synthetic lethality in tumor cells producing 2HG: qHTS for the HT-1080-NT fibrosarcoma cell line; HT-1080-NT fibrosarcoma viability, CellTiter-Glo ATP luminescence, 48 h; AID 686970, 2013; Potency, µM (series often up to 46.1 µM), for the others: at the highest dose activity, negative = less viability, hits mostly cytotoxic; actives 1.6% (n = 360,000);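 further: NT is the 2HG producing partner of a matched IDH1 knockdown line; 0% = DMSO-treated cells and -100% = media-only wells without cells; nearly all actives have a fitted effect of over 55% in size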
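Viability by CellTiter-Glo luminescence after 48 h compound exposure at 37C of HT-1080-NT cells (750/well, RPMI, 5% FBS). % activity scaled between DMSO wells and medium-only wells, then curve-fitted and categorized by curve class.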
HT1080 IDH1KD tx = qHTS for induction of synthetic lethality in tumor cells producing 2HG: qHTS for the HT-1080-IDH1KD cell line. HT-1080 IDH1 knockdown viability, ATP luminescence, 48 h. Potency, µM (doses to about 46.1 µM), for inactives: top-dose activity, negative = toxicity, hits mostly cytotoxic. actives 2% (n = 360,000);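 further: 0% = DMSO wells and -100% = cell-free medium wells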
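IDH1KD HT-1080 cells, 750/well, RPMI + 5% FBS; compound pinned after 2 h settling; 48 h, 37 °C; CellTiter-Glo luminescence; % activity normalised to DMSO and no-cell wells; curves fitted, classed by r2 and efficacy.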
ATXN2 expr inh = Primary qHTS for Inhibitors of ATXN expression. HEK-293 ATXN2-luciferase reporter, luminescence, 24 h. Potency, µM (series often up to 57 µM), for inactives: at the top dose activity change, negative = inhibition, most hits filed as inhibitors. actives 0.72% (n = 360,000). AID 1745845, 2022; further: on the % scale 0 is the no-effect control and ±100 the full control effect; nearly all actives have a fitted effect of over 55% in size
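ATXN2-luciferase reporter cells (luciferase flanked by upstream and downstream ATXN2 gene portions) were treated 24 h at 37 °C with compounds at up to 57 uM. SteadyGlo luminescence gave expression; GF-AFC fluorescence gave viability.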
KB-3-1 tox = qHTS assay for MDR1-selective chemotherapeutics: Primary screen using the parental adenocarcinoma cell KB-3-1; KB-3-1 viability, CellTiter-Glo ATP luminescence, 72 h; Potency, µM (titrated, usually from 46.1 µM), usual class: cytotoxic; actives 1.4% (n = 400,000); further: on the % scale 0 is the no-effect control and ±100 the full control effect; nearly all actives have a fitted effect of over 60% in size
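Cytotoxicity measured as CellTiter-Glo luminescence after 72 h at 37 C. Compound titrations were pinned onto drug-naive KB-3-1 parental adenocarcinoma cells grown in DMEM with 10% FBS, and normalized data fitted to concentration-response curves.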
Numbers without * were called inactive; i = inactive; ? = inconclusive; . = no result shown; ! = a repeat was not active; [ ] = remark or other dose. The call rests on the fitted dose curve; in most records, active means well fitted curve in the direction sought with a large enough effect; inconclusive means small, poorly fitted or top-dose-only effect, or another doubt; inactive means no such curve, though single readings can be large; an effect the other way counts as inactive or inconclusive. Potency means the concentration at half of the fitted maximal effect.

SMILES | ATXN viability | KB-V1 cytotox | HT1080NT lethal | HT1080 IDH1KD tx | ATXN2 expr inh | KB-3-1 tox
COc1ccc(NS(=O)(=O)c2cc(NC(=O)c3ccc(=O)[nH]n3)ccc2C)cc1 | i | ? | 26µM* | ? | . | ?
COC(=O)c1ccc(Cl)c(NS(=O)(=O)c2ccc3c(c2)OCCO3)c1 | i | 9.2µM* | ? | 4.6µM* | -12% | 5.8µM*
COc1ccc(S(=O)(=O)NCCCO)cc1-c1nnc2c3ccccc3c(C)nn12 | i | i | . | . | 5% | ?
COc1cc(NC(=O)c2cccs2)c(OC)cc1NC(=O)c1ccco1 | i | ? | 4% | -3% | -10% | i
COc1cccc(S(=O)(=O)NCc2ccc(C(=O)Nc3cccc(Cl)c3)cc2)c1 | ? | ? | ? | -17%[9.24 µM] | 16µM* | ?
O=C(COc1c(Br)cc(Br)c2cccnc12)N1CCCCC1 | i | i | -15% | -16% | 1% | i
CCOC(=O)[C@]12CCCC=C1N(Cc1ccc3c(c1)OCO3)C(=O)[C@H](CC(=O)NCCCCc1ccccc1)C2 | ? | ? | ? | 12µM* | ? | ?
O=C(NCCc1cccs1)c1ccc(CS(=O)Cc2cccc(Cl)c2)o1 (configuration not stated) | ? | ? | -2% | 0% | . | i
Oc1ccc(/C=N/Nc2nccnc2Cl)cc1 | i | ? | 16µM* | 26µM* | 22% | 16µM*
CC1CCN(C(=O)c2[nH]cnc2C(=O)Nc2nccs2)CC1 | i | i | 25% | 13% | 8% | i
c1ccc2c(Oc3nc(Nc4ccc(N5CCOCC5)cc4)c4ncn(C5CCCCC5)c4n3)cccc2c1 | . | . | . | . | -16% | .
C[C@@]12C[C@@H](O)[C@H]3[C@@H](CCC4=CC(=O)CC[C@]43C)[C@H]1CC[C@H]2C(=O)CO | i | . | . | . | . | .
CCCCCCCCCCCC[n+]1ccc(/C=C/c2c[nH]c3ccccc23)c2ccccc21 | . | i | . | . | . | ?
Cc1cnc(NC(=O)C2CC(=O)N(c3cccc(Cl)c3)C2)s1 (configuration not stated) | ? | 21µM* | -2% | 1% | 0.56µM* | ?
COc1cc(-c2coc3c(C(=O)NCc4ccccc4)cccc23)ccc1O | ? | i | 18µM* | ? | -38% | i
CCCC(O)(c1ccc(Cl)cc1)C(CN1CCOCC1)c1ccc(Cl)cc1 (configuration not stated) | i | 16µM* | ? | ? | -31% | ?
CCN1CCN(C(=O)c2cnn(-c3ncc4c(n3)-c3ccccc3CCC4)c2COC)CC1 | i | . | . | . | . | .
Cc1ccc(NC(=O)c2oc3ccccc3c2C)nc1 | i | i | 3% | -3% | 71% | i
COCc1ccc(C(=O)N2CCCC(CCC(=O)NCc3ccccc3F)C2)o1 (configuration not stated) | i | ? | 15µM* | ? | -23% | ?
Cc1ccc(C(=O)O/N=C/c2c(N3CCOCC3)n(C)c3ccccc23)cc1 | ? | ? | 4µM* | 3.5µM* | ? | ?
CCCCCn1c(CN2CCN(C(=O)OCC)CC2)nc2c1c(=O)n(C)c(=O)n2C | i | i | 1% | 4% | -6% | i
COc1ccc(S(=O)(=O)Cc2ccc(C(=O)NCCCN(C)c3ccccc3)o2)cc1 | i | 6.5µM* | -15% | -22% | -13% | i
COc1ccc(OC)c(C(C(=O)NC2CCCCC2)N(C(=O)c2snc(C(N)=O)c2N)c2ccccc2OC)c1 (configuration not stated) | i | i | -1% | -9% | -10% | i
O=C1Nc2ccccc2-n2nnnc2C1N1CCN(c2ccc(C(F)(F)F)cn2)CC1 (configuration not stated) | . | 21µM* | 13% | 7% | . | ?
Cc1cccc(OCCn2c(-c3ccc(Cl)cc3)nc3ccccc3c2=O)c1C | i | i | . | . | 9% | i
SMILES | ATXN viability | KB-V1 cytotox | HT1080NT lethal | HT1080 IDH1KD tx | ATXN2 expr inh | KB-3-1 tox
CC(C)c1ccc(/C=C(\c2nc3ccccc3[nH]2)S(=O)(=O)c2ccccc2)cc1 | ? | 2.6µM* | 5.2µM* | 3.3µM* | ? | ?
COCCNC(=O)C(=O)NCC(c1cccnc1)N1CCN(c2ccccc2)CC1 (configuration not stated) | i | i | . | . | 3% | i
CCOc1ccc(NC(=O)c2cc([N+](=O)[O-])ccc2N2CCOCC2)cc1 | i | 23µM* | ? | ? | -23% | i
CC(C)C(c1nnnn1C1CCCCC1)N1CCc2ccccc21 (configuration not stated) | i | i | -6% | -21% | -1% | i
Cc1noc2nc(C(=O)O)nc(N3CCCCC3)c12 | i | i | . | . | -2% | i
CC1(C)O[C@@H]2C[C@H]3[C@@H]4CCC5=CC(=O)C=C[C@]5(C)[C@@H]4[C@@H](O)C[C@]3(C)[C@]2(C(=O)CO)O1 | i | . | . | . | -2% | .
Cc1ccc(S(=O)(=O)N2[C@H](CC(=O)c3ccccc3)OC[C@@H]2C(C)C)cc1 | . | ? | -17% | -18% | . | ?
CCCc1nc2oc3c(NCc4ccccn4)ncnc3c2c2c1COC(C)(C)C2 | i | ? | -1% | -2% | 3% | i
CCN1C(=O)/C(=C2\C=Cc3cc(C)ccc3N2CC)OC1=S | i | i | 18% | 11% | 3% | i
CC1CCCCN1C(=O)CSc1nnc(-c2ccccc2Cl)o1 (configuration not stated) | i | i | . | . | 11% | i
CCOc1ccc(NC(=O)Nc2cc(C(C)C)c(O)cc2C)cc1 | i | i | -12% | 0% | -8% | i
Cc1ccc([N+](=O)[O-])cc1NC(=O)CCCOc1ccccc1 | i | 10µM* | 27% | 18% | -3% | i
